Compound activity: PubChem, National Center for Advancing Translational Sciences (NCATS)
A selection: hits, their analogues and other compounds. The true share with any hit is near 21%.
Pf growth 96h: P. falciparum growth inhibition at 96 hour, primary screen for plastid delayed-death inhibitors. P. falciparum luciferase reporter growth, 96 h. Potency, µM (highest dose often 28.7 µM), for inactives: at the highest dose activity change, negative = inhibition, hits mostly inhibitors. 320,000 tested, 6.9% active. AID 504834; further: potency means the concentration at half of the fitted maximal effect; on the % scale 0 is the no-effect control and ±100 the full control effect
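Parasite growth measured via integrated firefly luciferase reporter in P. falciparum. Infected erythrocytes at 2% hematocrit, 0.05% parasitemia final were treated 96 hours at 37 C under 5% CO2, and luminescence was read.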
Sm TGR inh: blocks Schistosoma mansoni thioredoxin glutathione reductase; 360,000 tested, 3% active; Potency, µM (top dose mostly 114 µM), inactives show at the top dose activity change, negative = inhibition, hits mostly inhibitors; Q962Y6; purified TGR, DTNB reduction, TNB absorbance 405 nm; further: potency means the concentration at half of the fitted maximal effect; on the % scale 0 is the no-effect control and ±100 the full control effect; nearly all actives have a fitted effect of over 60% in size
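First, TGR (20 nM dispensed) and NADPH were mixed with compound. Second, a 15 min room-temperature incubation followed. Third, further NADPH and then DTNB were added to start the reaction. Finally, TNB absorbance was monitored kinetically.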
Pf growth 48h: inhibits P. falciparum growth in the first generation, 48 h; 310,000 tested, 5.9% active; Potency, µM (highest dose often 28.7 µM), for inactives: at the top dose activity change, negative = inhibition, hits mostly inhibitors; P. falciparum luciferase growth in erythrocytes, 48 h; further: potency means the concentration at half of the fitted maximal effect; on the % scale 0 is the no-effect control and ±100 the full control effect
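Luminescence readout; reporter = integrated firefly luciferase in P. falciparum. RBC culture at 2% hematocrit, 0.1% parasitemia final, 37 C/5% CO2; decreased signal taken as growth inhibition.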
NS1 inh: influenza NS1 inhibition | Potency, µM (titrated, usually from 46.1 µM), for inactives: top-dose activity, positive = more growth | 270,000 tested, 0.4% active | AID 2326; calls by dose curve; further: potency means the concentration at half of the fitted maximal effect; actives are rising curves; nearly all actives have a fitted effect of over 50% in size
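Growth recovery, yeast-based: influenza A NS1 expressed in S. cerevisiae causes slow growth, and suppressors are detected by OD600. The parent strain without NS1 is used as positive control.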
Shiga inhibitor: inhibitors of Shiga toxin in Vero cells; Vero cells, Shiga toxin protein synthesis inhibition reporter; inhibition, % at 38.7 µM; 290,000 tested, 9.2% active; AID 2315; in the data active means inhibition mostly above about 28%, no sharp cut-off; inactive means mostly below about 43%; further: 0% is about no effect
CHX counter: counter-screen hit for Shiga toxin inhibitors, cycloheximide. max response, %. AID 2314. 300,000 tested, 12% active. cell reporter, cycloheximide protein synthesis inhibition counterscreen; in the data active means max response mostly above about 13%, no sharp cut-off; inactive means mostly below about 14%; further: read at 38.3 µM for the half of the compounds with a filed dose; 0% is about no effect
The depositor's hits bear a star. Unless noted, the call rests on the fitted dose curve; in most records, active means well fitted curve in the direction sought with a large enough effect; inconclusive means small, poorly fitted or top-dose-only effect, or another doubt; inactive means no such curve, though single readings can be large; an effect the other way counts as inactive or inconclusive.

Results for CCOc1ccc(-c2csc(NC(=O)c3ccco3)n2)cc1 ?
Pf growth 96h: 10.4µM*; Sm TGR inh: -33.2%; Pf growth 48h: 19.6%; NS1 inh: -6.1%; Shiga inhibitor: 98.4; CHX counter: 39.4*

Results for COCCNC(=S)Nc1cc2oc3ccccc3c2cc1OC ?
Pf growth 96h: 7.5%; Sm TGR inh: -13.1%; Pf growth 48h: inconclusive; NS1 inh: -17.9%; Shiga inhibitor: 18.1; CHX counter: 15.6*

What do the screens show for `CC(C)CC(=O)Nc1ccnn1C1CCN(C(=O)c2ccc(F)cc2Cl)CC1`?
Pf growth 96h: -2.5%; Sm TGR inh: 3.8%; Pf growth 48h: 0.0%; NS1 inh: 6.0%; Shiga inhibitor: 13.8; CHX counter: 5.6

What do the screens show for `O=C(c1ccc(CNS(=O)(=O)c2ccc(Br)cc2)cc1)N1CCC2(CC1)OCCO2`?
Pf growth 96h: inconclusive; Sm TGR inh: -11.9%; Pf growth 48h: inconclusive; NS1 inh: -4.4%; Shiga inhibitor: -1.1; CHX counter: -6.4

How did Cc1ccc(NC(=O)c2ccc(NC(=O)C3CCCCC3C(=O)O)cc2)cc1 (configuration not stated) do in these assays?
Pf growth 96h: 15.8%; Sm TGR inh: -13.0%; Pf growth 48h: 31.1%; NS1 inh: 7.7%; Shiga inhibitor: 75.2*; CHX counter: 29.7*

What do the screens show for `O=C(NNC(=O)C1C2C=CC(C2)C1C(=O)O)c1ccccc1O` (configuration not stated)?
Pf growth 96h: -14.4%; Sm TGR inh: -15.5%; Pf growth 48h: 17.5%; NS1 inh: -4.7%; Shiga inhibitor: 50.3*; CHX counter: 16.9*

Results for CC(C)(C)c1ccc(C(=O)CCCSC2=C(C#N)C(c3ccco3)C3=C(CCCC3=O)N2)cc1 (configuration not stated) ?
Pf growth 96h: 19.5%; Sm TGR inh: 39.8µM*; Pf growth 48h: 6.57µM*; NS1 inh: inconclusive; Shiga inhibitor: -1.6; CHX counter: 3.7

How did CC(C)(C)C(=O)Nc1ccc(C(=O)N/N=C/c2ccccc2OC(=O)c2ccccc2)cc1 do in these assays?
Pf growth 96h: 4.15µM*; Sm TGR inh: 14.8%; Pf growth 48h: inconclusive; NS1 inh: -3.6%; Shiga inhibitor: -14.5; CHX counter: 4.5

What do the screens show for `O=S(=O)(Nc1nc(-c2ccccc2)cs1)c1cc(Cl)ccc1Cl`?
Pf growth 96h: -13.8%; Sm TGR inh: -3.6%; Pf growth 48h: 12.8%; NS1 inh: -74.4%; Shiga inhibitor: -4.7; CHX counter: -1.1

How did COc1ccc(C(=O)Nc2ccc(N3CCCCC3)cc2)cc1Br do in these assays?
Pf growth 96h: 56.6%; Sm TGR inh: -5.0%; Pf growth 48h: 116.4%; NS1 inh: 8.9%; Shiga inhibitor: 65.6*; CHX counter: 37.4*

What do the screens show for `Cc1ccc(C)c(NC(=O)C(Cc2ccccc2)N2Cc3ccccc3C2=O)c1` (configuration not stated)?
Sm TGR inh: -13.5%

What do the screens show for `COc1ccc(C(=O)Nc2nnc(CCc3ccccc3)s2)c(OC)c1`?
Pf growth 96h: inconclusive; Sm TGR inh: 11.9%; Pf growth 48h: -13.4%; NS1 inh: -1.4%; Shiga inhibitor: 10.2; CHX counter: 1.7

What do the screens show for `O=C(Nc1ccc(F)cc1)Nc1ccc(N2CCOCC2)c2nonc12`?
Pf growth 96h: 0.1%; Pf growth 48h: 16.9%; NS1 inh: 0.0%; Shiga inhibitor: 37.7; CHX counter: 17.8*

How did COc1ccc(/C=C2/C(=O)NC(=S)N(C3CC3)C2=O)cc1CN1C(=O)c2ccccc2C1=O do in these assays?
Pf growth 96h: inconclusive; Sm TGR inh: 11.2µM*; Pf growth 48h: 4.2%; NS1 inh: 2.6%; Shiga inhibitor: -17.1; CHX counter: -5.8

Results for CCOC(=O)c1ccc(Nc2c(-c3ccc(N(C)C)cc3)nc3nc[nH]n23)cc1 ?
Sm TGR inh: -27.0%

How did Cc1ccc2nc(N(CCCN(C)C)C(=O)CCc3ccccc3)sc2c1 do in these assays?
Pf growth 96h: inconclusive; Sm TGR inh: -19.3%; Pf growth 48h: inconclusive; NS1 inh: -10.6%; Shiga inhibitor: -12.5; CHX counter: -3.7

How did Cc1nc2ccc(NC(=O)N3CCSCC3)cc2s1 do in these assays?
Pf growth 96h: inconclusive; Sm TGR inh: 18.0%; Pf growth 48h: inconclusive; NS1 inh: 0.3%; Shiga inhibitor: 75.8; CHX counter: 18.0*

How did CCOCCCNCc1cc(Cl)cc(Cl)c1OCC do in these assays?
Pf growth 96h: inconclusive; Sm TGR inh: -5.4%; Pf growth 48h: inconclusive; NS1 inh: 3.8%; Shiga inhibitor: -11.1; CHX counter: -6.5

How did CN(C)C(=O)c1cnc(-c2ccccc2)nc1-c1ccccc1 do in these assays?
Pf growth 96h: -27.9%; Sm TGR inh: -10.1%; Pf growth 48h: -12.3%; NS1 inh: -3.6%; Shiga inhibitor: -2.4; CHX counter: -2.9

Results for Cc1c(C(=O)C(=O)N2CC=C(c3ccccc3)CC2)c2ccccc2n1C ?
Pf growth 96h: inconclusive; Sm TGR inh: 4.0%; Pf growth 48h: -14.6%; NS1 inh: 1.5%; Shiga inhibitor: -3.9; CHX counter: -5.3

How did O=C(N/N=C\c1c(O)ccc2ccccc12)c1cncc(Br)c1 do in these assays?
Pf growth 96h: 2.33µM*; Sm TGR inh: -26.4%; Pf growth 48h: 2.94µM*; NS1 inh: -70.3%; Shiga inhibitor: -6.9; CHX counter: -0.4

Results for CN(C)S(=O)(=O)c1ccc(-c2csc(-c3cccnc3)n2)cc1 ?
Pf growth 96h: inconclusive; Sm TGR inh: -7.8%; Pf growth 48h: inconclusive; NS1 inh: -6.1%; Shiga inhibitor: 20.6; CHX counter: 19.4

What do the screens show for `CCOC(=O)c1ccc(CC(=O)c2ccc(O)c(O)c2O)o1`?
Pf growth 96h: 30.2%; Sm TGR inh: inconclusive; Pf growth 48h: inconclusive; NS1 inh: 12.0%; Shiga inhibitor: -14.1; CHX counter: 1.2

How did Cc1ccc(NC(=O)CN2CCCC2)cc1Br do in these assays?
Pf growth 96h: inconclusive; Sm TGR inh: -22.2%; Pf growth 48h: 21.6%; NS1 inh: 1.6%; Shiga inhibitor: 5.7; CHX counter: 7.1

How did CC(C)N1C(=S)N(Cc2ccco2)C(=O)C1CC(=O)Nc1ccccc1 (configuration not stated) do in these assays?
Pf growth 96h: inconclusive; Sm TGR inh: 39.8µM*; Pf growth 48h: 1.04µM*; Shiga inhibitor: -9.1; CHX counter: -2.2

Results for Cc1cc(O)c(C(c2cccc(F)c2)N2CCC(C)CC2)c(=O)n1Cc1ccco1 (configuration not stated) ?
Sm TGR inh: 25.1µM*

Results for COCc1nnc(NC(=O)c2ccc(OC)cc2OC)s1 ?
Pf growth 96h: 50.2%; Pf growth 48h: 105.6%; NS1 inh: -3.9%; Shiga inhibitor: 104.1*; CHX counter: 46.8*

Results for COc1ccc(Nc2nnc(SCc3cc(=O)n4ccsc4n3)s2)cc1 ?
Pf growth 96h: inconclusive; Sm TGR inh: -1.0%; Pf growth 48h: inconclusive; NS1 inh: 4.3%; Shiga inhibitor: 20.5; CHX counter: 17.1

What do the screens show for `Cc1ccc(-n2nnnc2SCC(=O)Nc2ccc3c(c2)COC3=O)cc1C`?
Sm TGR inh: 5.7%; Pf growth 48h: -2.8%; NS1 inh: 8.5%; Shiga inhibitor: -3.5; CHX counter: 16.5*
